The values that follow come from PubChem BioAssay (Tox21).

Inconclusive results are not listed. Calls of active or inactive are those of the source. Calls follow the shape of the dose curve; as a rule, active = well fitted cell-killing curve with a large enough effect in the repeat runs; inconclusive = weak or mixed curves, or effect the other way; inactive = no such curve, though single readings can be large or run the other way.
% is scaled to controls: 0 for no effect and ±100 for the full control effect.

One assay is described as follows: qHTS assay to identify small molecule antagonists of the glucocorticoid receptor (GR) signaling pathway - cell viability counter screen (AID 720693). Also: nearly all actives have a fitted effect of over 55% in size. The settings on record: GR-bla HeLa viability, CellTiter-Glo luminescence, 18 h, with 5 nM dexamethasone present; series mostly up to 58.5 µM; viability change, negative = cytotoxic: at the top concentration. (In qHTS, concentration-response curves come from the screen itself.)
In the case of `CC(C)NCC(O)c1ccc2ccccc2c1` (configuration not stated), the “viability change, negative = cytotoxic” value is 5.4% (inactive).

Consider `O/N=C/C=N/O`, for which the “viability change, negative = cytotoxic” value is -5.25% (inactive).

For `C=CCOC(=O)CCCCCC`, the “viability change, negative = cytotoxic” value was 5.83% (inactive).

In the case of `O=[N+]([O-])c1c(Cl)cc(Cl)cc1Cl`, the “viability change, negative = cytotoxic” value is -1.24% (inactive).

In the case of `O=C1OCCO1`, the “viability change, negative = cytotoxic” value is -1.46% [at 78.9 µM] (inactive).

As for `CC1CCc2c(N3CCC(O)CC3)c(F)cc3c(=O)c(C(=O)O)cn1c23` (configuration not stated), the “viability change, negative = cytotoxic” value was 10.6% (inactive).

Regarding `Nc1nc(-c2ccccc2)c(Br)c(=O)[nH]1`, the “viability change, negative = cytotoxic” value is -8.94% (inactive).

As for `CCC(C)C(=O)OCCc1ccccc1` (configuration not stated), the “viability change, negative = cytotoxic” value was 2.07% (inactive).

On to `CC(=O)O[Si](C)(OC(C)=O)OC(C)=O`, for which the “viability change, negative = cytotoxic” value was -2.75% [at 78.9 µM] (inactive).

Take `CCCCCC/C=C/C(=O)OC`: the “viability change, negative = cytotoxic” value was -13.6% (inactive).

Regarding `NCc1ccc(S(N)(=O)=O)cc1`, the “viability change, negative = cytotoxic” value is 1.11% [at 27 µM] (inactive).

With `CCCCOC(=O)[C@H](C)O`, the “viability change, negative = cytotoxic” value was -0.567% (inactive).

In the case of `CCCCCCC1(C)CCC(=O)O1` (configuration not stated), the “viability change, negative = cytotoxic” value was 8.71% (inactive).

With `C=CCN1C[C@H](C(=O)N(CCCN(C)C)C(=O)NCC)C[C@@H]2c3cccc4[nH]cc(c34)C[C@H]21`, the “viability change, negative = cytotoxic” value is 1.07% (inactive).

For the compound `Cc1ccccc1C(N)=O`, the “viability change, negative = cytotoxic” value was 5.74% (inactive).

In the case of `[O]=[Mo](=[O])=[O]`, the “viability change, negative = cytotoxic” value was -1.14% [at 27 µM] (inactive).

`c1ccc2cnccc2c1`: the “viability change, negative = cytotoxic” value is -5.44% (inactive).

On to `Cc1cccc(Cl)c1`, for which the “viability change, negative = cytotoxic” value is -0.963% (inactive).

Turning to `O=NN(CCCl)C(=O)NC1CCCCC1`, the “viability change, negative = cytotoxic” value was -7.26% (inactive).

In the case of `CCCCCc1cccc(=O)o1`, the “viability change, negative = cytotoxic” value is 10.9% (inactive).

Consider `CC(C)COC(=O)c1ccccc1`, for which the “viability change, negative = cytotoxic” value was -2.68% (inactive).

As to `CCCCCC(C)O` (configuration not stated), the “viability change, negative = cytotoxic” value was -8.07% (inactive).

In the case of `Cc1ccc(N)cc1S(=O)(=O)O`, the “viability change, negative = cytotoxic” value was -2.16% (inactive).

Take `OCC(O)CN1CCN(c2ccccc2)CC1` (configuration not stated): the “viability change, negative = cytotoxic” value is -1.94% (inactive).

Take `CC(C)=CCC/C(C)=C/COC=O`: the “viability change, negative = cytotoxic” value is -0.0271% (inactive).

Take `CC(=O)CCc1ccc(OC(C)=O)cc1`: the “viability change, negative = cytotoxic” value was -2.29% (inactive).

On to `CO[Si](CCCn1c(=O)n(CCC[Si](OC)(OC)OC)c(=O)n(CCC[Si](OC)(OC)OC)c1=O)(OC)OC`, for which the “viability change, negative = cytotoxic” value was 2.14% (inactive).

`CC(=O)CCC1=C(C)CCCC1(C)C`: the “viability change, negative = cytotoxic” value is -4% (inactive).

In the case of `Cc1ncc([N+](=O)[O-])n1CC(C)O` (configuration not stated), the “viability change, negative = cytotoxic” value is 3.23% (inactive).

With `CC(=O)Nc1ccc(OC(=O)c2ccccc2OC(C)=O)cc1`, the “viability change, negative = cytotoxic” value is 6.34% (inactive).

As for `CC/C=C\CCOC(=O)c1ccccc1O`, the “viability change, negative = cytotoxic” value was 0.11% (inactive).

Turning to `C=CCCCCCCCCC(=O)OCCCC`, the “viability change, negative = cytotoxic” value was -1.68% (inactive).

For `CC(O)COC(C)(C)C` (configuration not stated), the “viability change, negative = cytotoxic” value was 18.6% (inactive).

With `CC(Oc1cc(Cl)ccc1Cl)C(=O)O` (configuration not stated), the “viability change, negative = cytotoxic” value is -4.28% (inactive).

The next assay can be described thus: qHTS assay for identifying genotoxic compounds that show differential cytotoxicity against isogenic chicken DT40 cell lines with known DNA damage response pathways - wild type cell line (AID 743012). Also: nearly all actives have a fitted effect of over 60% in size. Also: potency is read from the fitted curve at half-maximal effect. The settings on record: DT40 wild type chicken cells viability, CellTiter-Glo, 40 h; series mostly up to 68.4 µM; activity change, negative = cytotoxicity: at the top concentration. The gist of the method: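 Endpoint: CellTiter-Glo luminescence, 30 min RT. Cells: wild type DT40, 300/well. Exposure: compounds in DMSO, 40 h, 37 C/5% CO2, after ~0.5 h pre-incubation.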
In the case of `CC(C)NCC(O)c1ccc2ccccc2c1` (configuration not stated), the Potency is 15 µM (active).

As for `O/N=C/C=N/O`, the “activity change, negative = cytotoxicity” value is 1.58% (inactive).

Turning to `O=[N+]([O-])c1c(Cl)cc(Cl)cc1Cl`, the “activity change, negative = cytotoxicity” value was 12.9% (inactive).

As for `O=C1OCCO1`, the “activity change, negative = cytotoxicity” value was 14% [at 95 µM] (inactive).

As for `CC1CCc2c(N3CCC(O)CC3)c(F)cc3c(=O)c(C(=O)O)cn1c23` (configuration not stated), the Potency was 26.6 µM (active).

For the compound `Nc1nc(-c2ccccc2)c(Br)c(=O)[nH]1`, the “activity change, negative = cytotoxicity” value is 5.13% (inactive).

Regarding `CCC(C)C(=O)OCCc1ccccc1` (configuration not stated), the “activity change, negative = cytotoxicity” value was -2.65% (inactive).

In the case of `CC(=O)O[Si](C)(OC(C)=O)OC(C)=O`, the “activity change, negative = cytotoxicity” value is -1.48% [at 95 µM] (inactive).

For the compound `CCCCCC/C=C/C(=O)OC`, the “activity change, negative = cytotoxicity” value was -2.62% (inactive).

As for `NCc1ccc(S(N)(=O)=O)cc1`, the “activity change, negative = cytotoxicity” value was 9.35% [at 31.4 µM] (inactive).

On to `Cc1ccccc1C(N)=O`, for which the “activity change, negative = cytotoxicity” value is 0.151% (inactive).

For the compound `[O]=[Mo](=[O])=[O]`, the “activity change, negative = cytotoxicity” value was -1.11% [at 31.4 µM] (inactive).

For `Cc1cccc(Cl)c1`, the “activity change, negative = cytotoxicity” value was 12.2% (inactive).

On to `O=NN(CCCl)C(=O)NC1CCCCC1`, for which the “activity change, negative = cytotoxicity” value was 14.3% (inactive).

On to `CCCCCc1cccc(=O)o1`, for which the “activity change, negative = cytotoxicity” value was 3.17% (inactive).

On to `CC(C)COC(=O)c1ccccc1`, for which the “activity change, negative = cytotoxicity” value is -24.5% (inactive).

As to `CCCCCC(C)O` (configuration not stated), the “activity change, negative = cytotoxicity” value was -19.6% (inactive).

Turning to `Cc1ccc(N)cc1S(=O)(=O)O`, the “activity change, negative = cytotoxicity” value was -14.7% (inactive).

Turning to `CC(C)=CCC/C(C)=C/COC=O`, the “activity change, negative = cytotoxicity” value was 1.86% (inactive).

For `CC(=O)CCc1ccc(OC(C)=O)cc1`, the “activity change, negative = cytotoxicity” value was 18.4% (inactive).

On to `CO[Si](CCCn1c(=O)n(CCC[Si](OC)(OC)OC)c(=O)n(CCC[Si](OC)(OC)OC)c1=O)(OC)OC`, for which the “activity change, negative = cytotoxicity” value was 14.7% (inactive).

With `CC(=O)CCC1=C(C)CCCC1(C)C`, the “activity change, negative = cytotoxicity” value was 2.07% (inactive).

For `Cc1ncc([N+](=O)[O-])n1CC(C)O` (configuration not stated), the “activity change, negative = cytotoxicity” value was 12.8% (inactive).

For the compound `CC(=O)Nc1ccc(OC(=O)c2ccccc2OC(C)=O)cc1`, the “activity change, negative = cytotoxicity” value is 22.6% (inactive).

In the case of `CC/C=C\CCOC(=O)c1ccccc1O`, the “activity change, negative = cytotoxicity” value is 3.08% (inactive).

For the compound `C=CCCCCCCCCC(=O)OCCCC`, the “activity change, negative = cytotoxicity” value was -1.53% (inactive).

Consider `CC(O)COC(C)(C)C` (configuration not stated), for which the “activity change, negative = cytotoxicity” value was -0.463% (inactive).

`CC(Oc1cc(Cl)ccc1Cl)C(=O)O` (configuration not stated): the “activity change, negative = cytotoxicity” value is -19.4% (inactive).
